Test results from the supplement of paper PMC11219838.
Values without a mark were called inactive.

tested on: Meloidogyne hapla J2; assay: proportion of mobile M. hapla J2 relative to DMSO control (fraction of DMSO control); higher = more viable, less nematicidal, active = 0.7 or less; settings: 60 µM; 5 days; temperature: 20 °C
Experimental: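 DODA library (846 commercial 1,3,4- and 1,2,4-oxadiazole compounds plus commercial nematicide controls) screened at a single dose of 60 µM (0.6% DMSO) in 96-well plates, two biological replicates. Read-outs: C. elegans N2 L1 survival/reproduction score at day 6, 20 °C (0: 0-10 worms, 1: 11-20, 2: 21-50, 3: >50, 4: overgrown/starved). C. elegans daf-2 dauer, D. dipsaci and M. hapla J2 mobility at day 5, 20 °C, and P. penetrans mobility at day 5, 20 °C, each relative to DMSO controls. M. hapla egg hatching at day 12, 25 °C, relative to the mean of 8 DMSO wells on the same plate.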

Compared with `Cn1c(SCc2cccc(F)c2)nnc1-c1ccco1`, `O=C(CSc1nnc(-c2ccco2)o1)Nc1cccc(C(F)(F)F)c1` is lower in “proportion of mobile M. hapla J2” value: 0.929 for the first, 0.879 for the second.

Compared with `Cc1cccc(-c2nnc(SCC(=O)NCCc3ccccc3)o2)c1`, `COc1ccc(-c2nnc(SCC(=O)OCc3ccccc3)o2)cc1` is higher in “proportion of mobile M. hapla J2” value: 0.872 for the first, 0.953 for the second.

First: CNC(=O)c1ccccc1-c1nc(-c2ccc(F)cc2)no1
Second: CC(C)(C)NC(=O)c1ccccc1-c1nc(-c2ccccc2)no1
The “proportion of mobile M. hapla J2” value of the first is higher: 0.987 for the first, 0.886 for the second.

Compared with `Cc1ccccc1-c1noc(COc2ccc(Cl)cc2Cl)n1`, `Cc1cccc(OCc2nc(-c3ccccc3Cl)no2)c1` is higher in “proportion of mobile M. hapla J2” value: 1.02 for the first, 1.08 for the second.

Going from `CC(Sc1nnc(-c2ccc(C(C)(C)C)cc2)o1)C(=O)Nc1nccs1` (stereo not given) to `Cc1ccc(NC(=O)CSc2nnc(-c3ccncc3)o2)cc1Cl`, the “proportion of mobile M. hapla J2” value rises from 0.845 to 0.939.

Compared with `CC1CC(C)CN(C(=O)CSc2nnc(-c3ccccc3)o2)C1` (stereo not given), `Cc1c(C)n(C(=O)CSc2nnc(-c3ccccc3)o2)c2ccccc12` is lower in “proportion of mobile M. hapla J2” value: 1.02 for the first, 0.982 for the second.

Going from `CCCc1ccc(-c2nc(-c3cccnc3)no2)cc1` to `CSc1ccccc1-c1nc(-c2cccnc2)no1`, the “proportion of mobile M. hapla J2” value falls from 1.08 to 1.07.

Compared with `O=C(Nc1ccc(-c2noc(COc3ccccc3Cl)n2)cc1)c1ccccn1`, `Cc1ccccc1OCc1nc(-c2ccc(Br)cc2)no1` is lower in “proportion of mobile M. hapla J2” value: 1.02 for the first, 0.788 for the second.

Going from `COc1ccc(-c2noc(C3CCCCC3)n2)cc1` to `COc1cccc(-c2nc(-c3ccc(F)cc3)no2)c1`, the “proportion of mobile M. hapla J2” value falls from 0.927 to 0.862.

Going from `Clc1cc(Cl)c(OCc2nc(-c3ccncc3)no2)cc1Cl` to `Clc1ccc(SCc2nc(-c3cccnc3)no2)cc1`, the “proportion of mobile M. hapla J2” value rises from 0.713 to 0.938.

`Cc1cc(OC(C)c2nc(-c3ccccn3)no2)ccc1Cl` (stereo not given) and `c1ccc(COc2cccc(-c3nc(-c4ccccn4)no3)c2)cc1` are the same in “proportion of mobile M. hapla J2” value: 1.03 for the first, 1.03 for the second.

Compared with `CCCCC(=O)Nc1ccccc1-c1nc(-c2ccccn2)no1`, `CCc1ccc(C(=O)Nc2ccccc2-c2nc(-c3cccnc3)no2)cc1` is lower in “proportion of mobile M. hapla J2” value: 1.06 for the first, 1.03 for the second.

Going from `Fc1ccc(-c2noc(-c3ccc(Cl)cc3)n2)cc1` to `Cc1ccc(-c2nc(-c3ccccc3)no2)cc1`, the “proportion of mobile M. hapla J2” value rises from 1.03 to 1.04.

Going from `c1ccc(-c2nnc(SCc3cccnc3)o2)cc1` to `Brc1ccc(CSc2nnc(-c3cccnc3)o2)cc1`, the “proportion of mobile M. hapla J2” value falls from 0.92 to 0.911.

Going from `Cc1ccc(-c2nnc(SCc3ccc(Br)cc3)o2)cc1` to `Clc1ccc(-c2nnc(SCc3ccccc3)o2)cc1`, the “proportion of mobile M. hapla J2” value falls from 0.923 to 0.827.

Going from `Brc1ccc(-c2noc(-c3ccc(Br)o3)n2)o1` to `Cc1cccc(-c2noc(-c3ccc(Br)cc3)n2)c1`, the “proportion of mobile M. hapla J2” value rises from 0.949 to 1.04.

Compared with `COc1ccc(-c2nnc(SCc3csc(N)n3)o2)cc1`, `COc1ccc(-c2nnc(SCC(=O)Nc3ccc(C)cc3Br)o2)cc1` is higher in “proportion of mobile M. hapla J2” value: 0.941 for the first, 1.01 for the second.

First: Cc1ccc(-c2noc(-c3ccc(-n4nncc4C)cc3)n2)cc1
Second: Cc1cccc(-c2noc(-c3ccccc3Cl)n2)c1
The “proportion of mobile M. hapla J2” value of the first is higher: 0.978 for the first, 0.894 for the second.

First: Cc1ncc2c(c1-c1noc(-c3ccccc3)n1)CCC2
Second: CCc1ccc(OCc2nc(-c3cccc(OC)c3)no2)cc1
The “proportion of mobile M. hapla J2” value of the first is higher: 0.921 for the first, 0.74 for the second.

First: C(=C\c1ccccc1)/CSc1nnc(-c2ccncc2)o1
Second: CCOc1ccccc1NC(=O)CSc1nnc(-c2ccco2)o1
The “proportion of mobile M. hapla J2” value of the first is lower: 0.979 for the first, 1.01 for the second.
